PubChem BioAssay AID651657 (Broad Institute, 2012)
Entries with a potency or affinity are not part of this list. Active and inactive are the calls of the source.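 Rule for the calls: active = signal falls, with fitted half-maximal concentration at most twice the top valid dose tested; inconclusive = flat curve with partial signal loss, or poor curve fit; inactive = the rest, including signal rising instead.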

Molecular target: DNA repair and recombination protein RAD54-like (Homo sapiens) (UniProt Q92698)
Sequence (Q92698 whole entry, looked up): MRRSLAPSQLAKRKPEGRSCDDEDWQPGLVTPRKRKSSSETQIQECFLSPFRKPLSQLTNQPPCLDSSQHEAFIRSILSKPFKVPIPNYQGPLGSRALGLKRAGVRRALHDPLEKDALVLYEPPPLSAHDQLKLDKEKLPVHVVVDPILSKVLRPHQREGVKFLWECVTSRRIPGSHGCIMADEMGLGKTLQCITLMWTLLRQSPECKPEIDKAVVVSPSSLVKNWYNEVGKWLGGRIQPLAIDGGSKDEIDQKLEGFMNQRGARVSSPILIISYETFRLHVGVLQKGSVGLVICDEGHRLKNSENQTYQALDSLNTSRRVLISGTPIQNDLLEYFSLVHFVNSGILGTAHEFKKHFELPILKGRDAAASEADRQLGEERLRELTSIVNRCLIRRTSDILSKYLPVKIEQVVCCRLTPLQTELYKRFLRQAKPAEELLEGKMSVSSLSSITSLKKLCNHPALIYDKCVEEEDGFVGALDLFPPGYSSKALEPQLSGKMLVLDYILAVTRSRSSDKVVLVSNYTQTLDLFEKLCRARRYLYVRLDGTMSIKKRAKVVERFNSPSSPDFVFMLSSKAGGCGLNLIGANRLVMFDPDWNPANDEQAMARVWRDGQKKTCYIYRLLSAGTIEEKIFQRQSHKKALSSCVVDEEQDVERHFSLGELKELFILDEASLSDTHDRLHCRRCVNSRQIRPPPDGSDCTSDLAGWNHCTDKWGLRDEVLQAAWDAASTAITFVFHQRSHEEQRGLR
Experiment: RAD54 Holliday junction migration blockers – biochemical, fluorescence, cherry-picked samples, dose series, confirmation (AID 651657)
Conditions: RAD54 branch migration, FAM/BHQ fluorescence, 60 min; series mostly up to 50 µM

outcome, inactive:
Cc1ccc(S(=O)(=O)CCSc2ccc(C(F)(F)F)cn2)cc1, CCCC(c1nnnn1Cc1ccc(OC)cc1)N1CCN(c2ccccc2)CC1 (stereo not drawn), COc1ccccc1C1=NOC(Cn2c(NCCCO)nc3c2c(=O)n(C)c(=O)n3C)C1 (stereo not drawn), COc1cc(NC(=O)c2cccnc2Sc2ccc(C)c(C)c2)cc(OC)c1OC, O=C(NN1CCOCC1)c1cc(-c2ccc(Cl)c(Cl)c2)nc2ccccc12, c1ccc(-c2nnc(SCc3nc4ccccc4[nH]3)o2)cc1, Cc1cccc2cc3c(N)c(C#N)sc3nc12, COc1ccc(N2C(=O)CSC23CCCCC3)cc1, C=CCN1C(=O)C(C)(C)Nc2ccccc21, Cc1ccc(OCC(=O)Nc2cccc(-c3nnc(-c4ccccc4)o3)c2)c(C)c1, NC(=O)C1CCN(c2nc(-c3cccnc3)cs2)CC1, CCN1CCN(c2cc(C)c3cc(NC(=S)N4CCCC(C)C4)ccc3n2)CC1 (stereo not drawn), O=C(Nc1nnc(COc2ccc(F)cc2)s1)c1ccco1, O=C(CS(=O)(=O)c1ccccc1)Nc1ccc(Br)cn1, CC1CCCCC1NC(=O)C1Cc2ccccc2CN1S(C)(=O)=O (stereo not drawn), Cc1ccc(S(=O)(=O)N2CCOCC2)c(C)c1NS(C)(=O)=O, NCCN1CCN(CCN)CC1, O=c1cc(CSc2n[nH]c(=O)n2C2CC2)c2ccc(O)cc2o1, Cc1ccnc(Nc2nc(-c3sc(C)nc3C)cs2)c1, COc1ccccc1C(=O)C(O)c1ccccc1OC (stereo not drawn), C(=C/c1nccc2c1[nH]c1ccccc12)/c1ccc2c(c1)OCO2, Cc1ccnc(SCC(=O)Nc2sc3c(c2C#N)CCC(C(C)(C)C)C3)n1 (stereo not drawn), Cc1cccc(Cn2c(Sc3nc(C)cs3)nc3c2c(=O)[nH]c(=O)n3C)c1
